Outcome and AC50 data for 4 compounds are collected here from PubChem BioAssay (EPA / NIEHS).

Active and inactive are the calls of the source. The calls were made as follows: active = hit-call score of the fitted dose curve at least 0.9, where 1 is the maximum; inactive = score below 0.9.

Broadly, the AC50 is the concentration at which the activity in the assay is half-maximal.

Assay [1] is described as follows: BSK_CASM3C_SRB: Viability Assessment in the BioMAP Diversity Plus: CASM3C Assay (AID 2283050).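 Also: total protein by SRB staining as cytotoxicity measure in parallel cultures; cells exposed to compound for 24 h.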 To be noted: primary human coronary artery smooth muscle cells.
Read-out in assay [2]: Tissue Factor, F3 (gene 2152)
In words: BSK_CASM3C_TissueFactor: BioMAP Diversity Plus: CASM3C Assay for Tissue Factor Biomarker Activity (AID 2283052).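 Also: cell surface tissue factor protein level read by ELISA.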 As to conditions: primary human coronary artery smooth muscle cells; actives raise or lower the signal.

Read-out in assay [3]: Interferon-gamma inducible Protein 10 (IP10), CXCL10 (gene 3627)
In words: BSK_hDFCGF_IP10: BioMAP Diversity Plus: hDFCGF Assay for Interferon-gamma inducible Protein 10 (IP10) Biomarker Activity (AID 2283053). To be noted: primary human foreskin fibroblasts; actives raise or lower the signal. An outline of the steps:
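ELISA quantification of IP-10 after a 24 h chemical exposure of human dermal foreskin fibroblast primary cultures. Both increases and decreases versus DMSO fitted.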

Read-out in assay [4]: Urokinase-type plasminogen activator receptor (uPAR), PLAUR (gene 5329)
In words: BSK_CASM3C_uPAR: BioMAP Diversity Plus: CASM3C Assay for Urokinase-type plasminogen activator receptor (uPAR) Biomarker Activity (AID 2283054).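 Also: cell-surface uPAR protein level quantified by ELISA.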 As to conditions: primary human coronary artery smooth muscle cells; actives raise or lower the signal.

Read-out in assay [5]: Vascular cell adhesion molecule 1 (VCAM1), VCAM1 (gene 7412)
In words: BSK_CASM3C_VCAM1: BioMAP Diversity Plus: CASM3C Assay for Vascular cell adhesion molecule 1 (VCAM1) Biomarker Activity (AID 2283055).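 Also: VCAM-1 protein level quantified by ELISA on the cells.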 To be noted: primary human coronary artery smooth muscle cells; actives raise or lower the signal.

Read-out in assay [6]: Epidermal growth factor receptor (EGFR), EGFR (gene 1956)
In words: BSK_hDFCGF_EGFR: BioMAP Diversity Plus: hDFCGF Assay for Epidermal growth factor receptor (EGFR) Biomarker Activity (AID 2283057). As to conditions: primary human foreskin fibroblasts; actives raise or lower the signal. An outline of the steps:
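EGFR levels by ELISA in human dermal fibroblast cultures, 24 h post-treatment, fitted bidirectionally versus DMSO. Parallel wells stained with sulforhodamine B to detect overt cytotoxicity.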

Read-out in assay [7]: Interleukin-8 (IL8), CXCL8 (gene 3576)
In words: BSK_hDFCGF_IL8: BioMAP Diversity Plus: hDFCGF Assay for Interleukin-8 (IL8) Biomarker Activity (AID 2283058). As to conditions: primary human foreskin fibroblasts; actives raise or lower the signal. An outline of the steps:
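IL-8 levels read by ELISA at 24 hours after dosing human skin fibroblast cultures. Parallel SRB staining assessed overt cytotoxicity, and gain or loss of signal was fitted against DMSO control.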

Assay [8] in a line: BSK_hDFCGF_Proliferation: Cell Proliferation Assessment in the BioMAP Diversity Plus: hDFCGF Assay (AID 2283059).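 Also: curves fitted for both rise and fall of signal versus DMSO baseline.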 To be noted: primary human foreskin fibroblasts. An outline of the steps: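 This proliferation readout used SRB total-protein staining of human foreskin fibroblasts […], normalized to DMSO with bidirectional curve fitting.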
The nature of assay [9]: BSK_hDFCGF_SRB: Viability Assessment in the BioMAP Diversity Plus: hDFCGF Assay (AID 2283061).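 Also: cells exposed to compound for 24 h before the read.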 As to conditions: primary human foreskin fibroblasts. An outline of the steps: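 Viability was read as total protein: after 10% TCA fixation, wells were stained with 0.1% sulforhodamine B and read at 560 nm. Primary human foreskin fibroblasts were dosed for 24 h, with bidirectional fitting versus DMSO.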

Read-out in assay [10]: TIMP metallopeptidase inhibitor 1 (TIMP1), TIMP1 (gene 7076)
In words: BSK_hDFCGF_TIMP1: BioMAP Diversity Plus: hDFCGF Assay for TIMP metallopeptidase inhibitor 1 (TIMP1) Biomarker Activity (AID 2283062). As to conditions: primary human foreskin fibroblasts; actives raise or lower the signal. An outline of the steps:
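TIMP-1 measured by ELISA 24 h after chemical dosing of primary human skin fibroblasts, with gain or loss fitted relative to DMSO. Parallel SRB staining (560 nm) monitored overt cytotoxicity.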

Read-out in assay [11]: Monokine induced gamma interferon (MIG), CXCL9 (gene 4283)
In words: BSK_hDFCGF_MIG: BioMAP Diversity Plus: hDFCGF Assay for Monokine induced gamma interferon (MIG) Biomarker Activity (AID 2283063). As to conditions: primary human foreskin fibroblasts; actives raise or lower the signal. An outline of the steps:
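Human primary foreskin fibroblasts in the hDFCGF system, exposed to test chemical for 24 h; MIG measured by ELISA. Bidirectional curve fitting against DMSO negative control as activity baseline.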

Read-out in assay [12]: Matrix Metallopeptidase 1 (MMP1), MMP1 (gene 4312)
In words: BSK_hDFCGF_MMP1: BioMAP Diversity Plus: hDFCGF Assay for Matrix Metallopeptidase 1 (MMP1) Biomarker Activity (AID 2283064). As to conditions: primary human foreskin fibroblasts; actives raise or lower the signal. An outline of the steps: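 ELISA read-out of MMP1 from human foreskin fibroblasts (primary skin cells), 24 h post-dose. Gain or loss of signal was fitted bidirectionally versus DMSO negative control; cytotoxicity was checked by SRB in parallel cultures.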

Read-out in assay [13]: Vascular cell adhesion molecule 1 (VCAM1), VCAM1 (gene 7412)
In words: BSK_hDFCGF_VCAM1: BioMAP Diversity Plus: hDFCGF Assay for Vascular cell adhesion molecule 1 (VCAM1) Biomarker Activity (AID 2283065).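 As to AC50: VCAM-1 protein level quantified by ELISA after 24 h chemical exposure.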 To be noted: primary human foreskin fibroblasts; actives raise or lower the signal. An outline of the steps: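 ELISA readout of VCAM-1 on human dermal fibroblast primary cultures, 24 h after chemical exposure. Gain or loss of signal fitted in both directions against DMSO baseline.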

Read-out in assay [14]: Plasminogen activator inhibitor-1 (PAI1), SERPINE1 (gene 5054)
In words: BSK_hDFCGF_PAI1: BioMAP Diversity Plus: hDFCGF Assay for Plasminogen activator inhibitor-1 (PAI1) Biomarker Activity (AID 2283066). As to conditions: primary human foreskin fibroblasts; actives raise or lower the signal. An outline of the steps:
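PAI-1 levels in human dermal foreskin fibroblasts were quantified by ELISA 24 h after dosing, with gain or loss analysed against DMSO. Overt cytotoxicity was checked by sulforhodamine B total-protein staining in parallel cultures.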

Read-out in assay [15]: Intercellular Adhesion Molecule 1 (ICAM1), ICAM1 (gene 3383)
In words: BSK_KF3CT_ICAM1: BioMAP Diversity Plus: KF3CT Assay for Intercellular Adhesion Molecule 1 (ICAM1) Biomarker Activity (AID 2283067). To be noted: primary human keratinocytes with fibroblasts; actives raise or lower the signal. An outline of the steps: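 Cell-surface ICAM-1 was measured by ELISA 24 h after dosing primary human skin keratinocytes co-cultured with fibroblasts. Parallel SRB staining tracked overt cytotoxicity. Gain or loss of signal was fitted relative to DMSO.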

Read-out in assay [16]: Interferon-gamma inducible Protein 10 (IP10), CXCL10 (gene 3627)
In words: BSK_KF3CT_IP10: BioMAP Diversity Plus: KF3CT Assay for Interferon-gamma inducible Protein 10 (IP10) Biomarker Activity (AID 2283068). As to conditions: primary human keratinocytes with fibroblasts; actives raise or lower the signal. An outline of the steps: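 Signal is secreted/surface IP-10 by ELISA in a human primary skin co-culture of keratinocytes and foreskin fibroblasts, taken 24 h post-dosing; DMSO served as negative control.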

The nature of assay [17]: BSK_KF3CT_SRB: Viability Assessment in the BioMAP Diversity Plus: KF3CT Assay (AID 2283069).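 Also: read 24 h after compound addition.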 As to conditions: primary human keratinocytes with fibroblasts. An outline of the steps:
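SRB read-out at 560 nm (0.1% stain, TCA-fixed cells) gauges overt cytotoxicity in a human skin keratinocyte–fibroblast co-culture 24 h post-dosing. Signal change was fitted bidirectionally relative to DMSO control.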

Read-out in assay [18]: TIMP metallopeptidase inhibitor 2 (TIMP2), TIMP2 (gene 7077)
In words: BSK_KF3CT_TIMP2: BioMAP Diversity Plus: KF3CT Assay for TIMP metallopeptidase inhibitor 2 (TIMP2) Biomarker Activity (AID 2283071). To be noted: primary human keratinocytes with fibroblasts; actives raise or lower the signal. An outline of the steps: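 TIMP-2 measured by ELISA at 24 h in human keratinocyte/fibroblast primary co-cultures exposed to chemicals. Both increases and decreases were fitted against DMSO. Parallel cultures were stained with SRB for total protein as an overt-cytotoxicity check.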

Read-out in assay [19]: urokinase plasminogen activator (uPA), PLAU (gene 5328)
In words: BSK_KF3CT_uPA: BioMAP Diversity Plus: KF3CT Assay for urokinase plasminogen activator (uPA) Biomarker Activity (AID 2283075). As to conditions: primary human keratinocytes with fibroblasts; actives raise or lower the signal. An outline of the steps: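 Skin co-culture (keratinocytes + foreskin fibroblasts), human primary; 24 h post-dose; uPA by ELISA; gain/loss fit vs DMSO baseline.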

Read-out in another assay: CD40, CD40 (gene 958)
In words: BSK_LPS_CD40: BioMAP Diversity Plus: LPS Assay for CD40 Biomarker Activity (AID 2283076). As to conditions: primary human HUVEC with PBMC; actives raise or lower the signal. An outline of the steps:
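In the LPS system of human endothelial cells with peripheral blood mononuclear cells, CD40 levels were read by ELISA 24 h post-treatment. Signal changes in either direction were fitted against the DMSO baseline, with parallel SRB protein staining.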

Take `O=[N+]([O-])O`: the outcome in assay [1], in [2], in assay [3], in [4], in assay [5] and in assay [6] was inactive. Moreover, the result in assay [7], in [8], in assay [9], in assay [10], in assay [11] and in assay [12] was inactive. For the same compound, the outcome in [13], in assay [14], in [15], in assay [16], in [17] and in assay [18] was inactive. In addition, the outcome was “inactive” in assay [19] and “inactive” in the assay with CD40, CD40 (gene 958).
As for `CC(C)COP(=O)(OCC(C)C)OCC(C)C`, the outcome in assay [1], in assay [2], in assay [3], in assay [4], in [5] and in assay [6] was inactive. Besides, the outcome in assay [7], in [8], in assay [9], in [10], in assay [11] and in assay [12] was inactive. Also, the result in assay [13], in assay [14], in assay [15], in [16], in assay [17] and in [18] was inactive. The outcome is “inactive” in [19] and “inactive” with CD40, CD40 (gene 958).
On to `c1ccc(Nc2ccc3ccccc3c2)cc1`, for which the outcome in assay [1], in assay [2], in [4], in assay [5], in assay [6] and in assay [7] was inactive. Moreover, the outcome in [11] was “inactive”; with CD40, CD40 (gene 958), “inactive”. Also, the AC50 was 36.2 µM (active) in assay [3]; 34.9 µM (active) in [8]; 30.6 µM (active) in assay [9]; 31.5 µM (active) in [10]; 33.3 µM (active) in assay [12]; 30.1 µM (active) in [13]. In addition, the AC50 is 29.3 µM (active) in assay [14]; 36.6 µM (active) in assay [15]; 36.3 µM (active) in assay [16]; 36.9 µM (active) in assay [17]; 15.8 µM (active) in assay [18]; 30.7 µM (active) in [19].
Consider `CCCCCCCCCCCC#N`, for which the AC50 is 29.3 µM (active) in [1]; 28.8 µM (active) in assay [3]; 20.6 µM (active) in assay [5]; 10.1 µM (active) in assay [8]; 29.1 µM (active) in [9]; 33 µM (active) in assay [10]. In addition, the AC50 in assay [11] is 29.7 µM (active); in assay [12], 37.7 µM (active); in assay [13], 20.6 µM (active); in assay [14], 31.8 µM (active); in the assay with CD40, CD40 (gene 958), 30.8 µM (active). The outcome in assay [2], in assay [4], in assay [6], in assay [7], in assay [15] and in assay [16] was inactive. The result in assay [17], in [18] and in assay [19] was inactive.
